# Compound activity: PubChem, National Center for Advancing Translational Sciences (NCATS)
# NPC1 promoter act: activators of NPC1 promoter | Huh7 NPC1 promoter luciferase reporter, 24 h | Potency, µM (series often up to 9.22 µM), inactives show at the highest dose activation, usual class: activators | hit rate 2.4% among 320,000 | AID 485313; further: % of control where 0% means no effect; nearly all actives have a fitted effect of over 60% in size
#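 Stably transfected Huh7 (NPC1 promoter→luciferase), 1500 cells/well in Opti-MEM + 10% FBS, 2 h settle, then compound 24 h at 37 °C. Luminescence after 10 min with Amplite reagent.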
# FLuc modulator: firefly luciferase modulation, counter-screen for miR-21 project | P08659 | purified FLuc, Km substrates, luminescence inhibition | Potency, µM (highest dose often 57.5 µM), without a hit: top-dose activity change, negative = inhibition, usual class: inhibitors | hit rate 6.9% among 360,000;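 further: plate controls were vehicle for no effect and reference inhibitor for full effect; nearly all actives have a fitted effect of over 55% in size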
# Target sequence (P08659 whole entry, looked up): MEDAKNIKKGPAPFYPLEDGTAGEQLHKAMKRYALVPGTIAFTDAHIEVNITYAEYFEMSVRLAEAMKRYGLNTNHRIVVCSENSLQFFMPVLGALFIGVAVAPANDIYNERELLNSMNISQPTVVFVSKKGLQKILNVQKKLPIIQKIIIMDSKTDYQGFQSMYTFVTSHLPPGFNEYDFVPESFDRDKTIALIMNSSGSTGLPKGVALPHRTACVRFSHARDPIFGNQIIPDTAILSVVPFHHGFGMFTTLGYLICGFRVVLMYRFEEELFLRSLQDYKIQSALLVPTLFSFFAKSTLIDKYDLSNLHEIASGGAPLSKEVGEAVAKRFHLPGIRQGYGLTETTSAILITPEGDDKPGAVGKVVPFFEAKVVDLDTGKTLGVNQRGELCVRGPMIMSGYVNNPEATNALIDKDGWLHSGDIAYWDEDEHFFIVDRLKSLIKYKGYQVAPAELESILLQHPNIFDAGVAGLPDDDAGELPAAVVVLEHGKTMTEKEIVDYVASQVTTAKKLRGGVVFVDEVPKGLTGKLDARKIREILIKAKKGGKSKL
#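 Purified P. pyralis luciferase (10nM final) with 10uM D-luciferin and 10uM ATP (Km levels) in 50mM Tris acetate pH 7.5, 10mM Mg acetate, 0.01% Tween-20, 0.05% BSA; qHTS 6-point titration, ~60 µM downward; luminescence read.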
# SMN2 splice up: SMN2 splice variant enhancement; HEK293 SMN2-luciferase splicing reporter, luminescence, 30-36 h; Potency, µM (highest dose often 46.1 µM), for the others: at the top dose activity change, positive = activation, usual class: activators; hit rate 2.8% among 210,000; further: % of control where 0% means no effect; nearly all actives have a fitted effect of over 55% in size
#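 qHTS luciferase splicing reporter: luminescence rises when SMN2 exon 7 is included in transfected HEK293 cells. Compound exposure lasted 30-36 h at 37C, with 4.5 mM final sodium butyrate as control, followed by a ONE-Glo read.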
# Rab9 prom act: activators of Rab9 promoter | hit rate 2.8% among 320,000 | AID 485297 | Huh7 Rab9 promoter-luciferase reporter, luminescence, 24 h | Potency, µM (doses to about 9.22 µM), for the others: at the highest dose activation, negative = inhibition, actives largely listed as activators; further: % of control where 0% means no effect; nearly all actives have a fitted effect of over 60% in size
#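 Quantitative HTS format; Huh7 Rab9-luciferase reporter cells (1500/well) receive compound 2 h post-plating, incubate 24 h at 37 °C, then get luciferase reagent for 10 min before luminescence reading.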
# ELG1 repair inh: blocks ELG1-dependent DNA repair in HEK293T cells; HEK293T ELG1-luciferase reporter, luminescence, 16 h; DNA damage induced by 5-fluorouridine; Potency, µM (titrated, usually from 46.1 µM), without a hit: at the highest dose activity change, negative = inhibition, usual class: inhibitors; hit rate 2.3% among 330,000; AID 504467; further: on the % scale 0 is the no-effect control and ±100 the full control effect; nearly all actives have a fitted effect of over 55% in size
#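 5-Fluorouridine DNA damage + compound/DMSO, 2,000 cells/well, 16 h, 37 °C/5% CO2. ONE-Glo, 30 min RT, luminescence. Readout = decrease in reporter signal.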
# ELG1 genotoxic: induces genotoxicity in HEK293T cells with luciferase-tagged ELG1 | HEK293T ELG1-luciferase reporter, luminescence, 16 h | Potency, µM (highest dose often 46 µM), without a hit: at the highest dose activity change, positive = activation, usual class: activators | hit rate 1.3% among 330,000; further: % of control where 0% means no effect; nearly all actives have a fitted effect of over 60% in size
#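 Cells (2,000/well) expressing the ELG1-luciferase fusion are dosed by pin tool and kept 16 hr at 37 °C, 5% CO2. Signal comes from ONE-Glo luciferase reagent after 30 min at room temperature.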
# * = called active by the depositor; ? = inconclusive; . = no result given; [ ] = remark or other dose. An excerpt weighted towards active compounds, which were near 9.2% of everything screened. The call rests on the fitted dose curve; in most records, active means well fitted curve in the direction sought with a large enough effect; inconclusive means small, poorly fitted or top-dose-only effect, or another doubt; inactive means no such curve, though single readings can be large; an effect the other way counts as inactive or inconclusive. Potency means the concentration at half of the fitted maximal effect.
SMILES,NPC1 promoter act,FLuc modulator,SMN2 splice up,Rab9 prom act,ELG1 repair inh,ELG1 genotoxic
COc1ccc(-c2cn3nc4c(nc3n2)CCCC4)cc1,0.45µM*,0.54µM*,?,0.35µM*,?,?
CCOc1ccc(-c2cc(C(=O)Nc3ccc4c(c3)OCCO4)c3ccccc3n2)cc1,25%,2.4µM*,?,?,-19%,2%
Cc1cc(N/N=C/c2ccc(O)cc2O)nc(-c2ccccc2O)n1,5%,2.7µM*,-26%,0%,10µM*,-5%
COc1ccc(OC)c(/C=C2\SC(=S)N(C(C(=O)O)c3ccccc3)C2=O)c1 (centres undefined),6%,-9%,.,0%,-3%,-2%
COc1ccccc1NC(=O)CSc1nnc(NC(=O)NC2CCCCC2)s1,.,2.4µM*,.,.,.,.
CCOc1cccc2sc(NC(=O)c3ccc(S(=O)(=O)N4CCc5ccccc54)cc3)nc12,.,-10%,.,.,.,.
COc1ccc(OC)c(NC(=O)c2ccc(Cl)cc2)c1,1%,?,-2%,3%,5%,2%
Cc1cc(N2CCN(C(=O)c3ccco3)CC2)n2nc(C)c(-c3ccc(Cl)cc3)c2n1,-1%,10%,-34%,4%,-7%,-1%
COc1ccccc1CCNS(=O)(=O)c1cc2c3c(c1)CCN3C(=O)CC2,-5%,-1%,.,0%,?,3%
Cc1cccc(NC(=S)N(CCN(C)C)Cc2cc3cccc(C)c3[nH]c2=O)c1,-4%,-2%,-11%,-6%,13µM*,-2%
COCC(=O)NCc1nc2cccnc2n1Cc1ccc(F)cc1,.,1%,.,.,.,.
CC(C)[C@H](NS(=O)(=O)c1ccccc1F)C(=O)NC1CCCCC1,.,.,.,.,5.2µM*,2%
c1ccc2sc(-c3ccc4c(c3)OCO4)nc2c1,0.56µM*,0.54µM*,7.1µM*,0.32µM*,?,0.58µM*
COCCCNC(=O)c1c(N)n(-c2cccc(S(N)(=O)=O)c2)c2nc3ccccc3nc12,-5%,6%,24%,-6%,12µM*,-18%
CC(=O)c1cccc(-n2nnnc2SCC(=O)Nc2cccc(NC(=O)c3ccco3)c2)c1,12%,?,-5%,13%,18µM*,-11%
O=C(Nc1ccon1)c1ccc(OC2CCCC2)cc1,2.5µM*,3µM*,18µM*,2µM*,?,?
Cc1[nH]n(-c2ccc([N+](=O)[O-])cc2)c(=O)c1C=NCCc1c(C)[nH]c2ccccc12,-4%,-1%,-25%,1%,26µM*,-11%
Cc1cc(C)c(S(=O)(=O)N/N=C/c2ccc3c(c2)OCO3)c(C)c1,-3%,1%,.,0%,2%,1%
CN(Cc1ccccc1)C(=O)c1ccc(NC(=O)Cc2cccc(NC(=O)C3CCN(C(=O)C4CCC4)CC3)c2)cc1,1%,-21%,.,-2%,5.2µM*,2%
CCOc1ccc(-n2c(Cc3ccccc3)nnc2SCc2nc(-c3cccs3)no2)cc1,.,-14%,-2%,.,.,.
CCOc1ccc(OCCOC(=O)CN(C)S(=O)(=O)c2ccc(NC(C)=O)cc2)cc1,2%,-21%,.,7%,22%,21%
COc1cc(NC(C)=O)ccc1NC(=O)c1cc2ccccc2o1,?,3%,.,?,?,?
O=[N+]([O-])c1ccc(O)c(/C=N/n2c(CO)nc3ccccc32)c1,1%,-9%,.,-5%,26µM*,-5%
CSc1ncccc1C(=O)OCC(=O)N(C)c1c(N)n(Cc2ccccc2)c(=O)[nH]c1=O,-3%,9%,.,1%,18%,6%
Cc1ccc(-c2cc(C(=O)NC3=NCCS3)c3ccccc3n2)cc1C,1%,0.85µM*,14µM*,7%,?,11%
SMILES,NPC1 promoter act,FLuc modulator,SMN2 splice up,Rab9 prom act,ELG1 repair inh,ELG1 genotoxic
O=C(CSc1nncs1)Nc1ccc2c(c1)OCCO2,?,?,18%,?,?,15µM*
Cc1ccc(-c2cc(C(=O)Oc3ccccc3)c3cc(C)ccc3n2)cc1,.,21µM*,0%,.,.,.
COCCN(C(=O)Cc1cccs1)C(C(=O)NC1CCCC1)c1cc(OC)c(OC)c(OC)c1 (centres undefined),?,4.8µM*,.,?,?,?
O=C(N/N=C/c1cccnc1)c1cc(O)c(O)c(O)c1,0%,-19%,.,5%,16%,1%
Cc1ccc(/C=C/C(=O)OCC(=O)Nc2cccc(S(=O)(=O)N(C)C)c2)o1,2%,21µM*,6%,-2%,-13%,-1%
CCOc1ccccc1NC(=O)C1=C(C)Nc2ncnn2C1c1ccccn1 (centres undefined),.,3%,.,.,.,.
CN(C)c1ccc(C=C2C(=O)OC(C)(C)OC2=O)cc1,-6%,19µM*,-28%,-1%,-2%,-7%
Cc1cc(NC(=O)C(C)Sc2nnc(NCc3ccco3)s2)no1 (centres undefined),1%,2%,.,-6%,5%,2%
CCc1nnc2c(N3CCN(c4cccc(C(F)(F)F)c4)CC3)nc3ccccc3n12,.,-3%,.,.,.,.
O=C(Cn1c(=O)cnc2ccccc21)N1CCN(S(=O)(=O)c2cccc([N+](=O)[O-])c2)CC1,2%,4%,.,1%,1%,-13%
CC(C)(C)OC(=O)C[C@H]1C/C=C\C[C@@H](CC(=O)N[C@@H](CO)Cc2ccccc2)C(=O)NC[C@H](c2ccccc2)OC1=O,.,.,.,.,?,-3%
CC(OC(=O)CSc1ccccc1)C(=O)NC1CCCCC1C (centres undefined),0%,5%,.,-6%,13%,1%
CCCCN(C)CCCNC(=O)Cn1nc(CC)n2c(cc3sc(C)cc32)c1=O,.,-1%,-4%,.,.,.
CN(C)c1ccc(-c2nnc(-c3ccccc3F)o2)cc1,0.35µM*,1.2µM*,.,0.45µM*,?,?
Cc1noc(C)c1C(=O)N1CCC2(CC1)CCN(C(c1ccccc1)c1ccccc1)CC2,.,.,-16%,.,.,.
CCn1nc(NC(=O)Cc2ccc(OC)cc2)c2cc3cc(C)ccc3nc21,-5%,?,.,-3%,?,?
CCOc1ccccc1NC(=O)Nc1ccc2nc(N3CCN(C)CC3)cc(C)c2c1,.,5.4µM*,.,.,.,.
COc1ccc(OC)c(NC(=O)c2csc(Cl)c2OC)c1,2%,15µM*,.,-2%,5%,3%
Cc1ccc(CN2C(=O)c3ccccc3C2C(=O)NC2CCCCCC2)cc1 (centres undefined),.,-17%,2%,.,.,.
COCCn1ccc2c(OCC(=O)NCCc3ccccc3)cccc2c1=O,-10%,-1%,.,-5%,-2%,1%
Cc1c(C(=O)NCCc2ccccc2)oc2ccccc12,0.79µM*,2.1µM*,.,0.71µM*,?,2.1µM*
